Most compounds without a hit are left out; they make up all but 19% or so of the library.
IL-1B inflam inh = blocks inflammasome-driven IL-1 beta release. THP-1 LPS/ATP IL-1B secretion, AlphaLISA, 16 h; stronger effect = lower value. activity change, % at 57.5 µM. 360,000 compounds, 4.7% hits; in the data active = activity change below about -50%; inconclusive = mostly about -30% to -49%; also: % is scaled to controls: 0 for no effect and ±100 for the full control effect
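Secreted IL-1B measured by AlphaLISA bead assay after 16 h compound exposure of THP-1 cells; compounds (final up to 57.5 uM) added 1 h before LPS (250 ng/mL) and ATP (1.25 mM) stimulation; lower signal means less secretion.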
SW480 rereplic = induces DNA re-replication in SW480 colon adenocarcinoma cells; SW480 DNA re-replication, Hoechst DNA content imaging, 48 h; Potency, µM (titrated, usually from 46.1 µM), inactives show top-dose re-replication activation, usual class: activators; 340,000 compounds, 1.8% hits; also: potency is read from the fitted curve at half-maximal effect; % of control where 0% means no effect; nearly all actives have a fitted effect of over 55% in size
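Image-based DNA-content assay: after two days of treatment, nuclei were labelled with the DNA dye Hoechst and imaged, and hits were compounds raising the count of nuclei showing high fluorescence intensity.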
BCR signal inh = inhibitors of chronic active B-cell receptor signaling; ABC-DLBCL IkBa-CBG/CBR reporter, luminescence ratio, 4 h; Potency, µM (highest dose often 46.1 µM), for the others: top-dose activity change, negative = inhibition, actives largely listed as inhibitors; 340,000 compounds, 0.05% hits; active = well fitted inhibition curve with a large enough effect in the signal ratio, with a control signal flat, not every such curve was filed as active; inconclusive = small, poorly fitted or top-dose-only effect, or effect the other way, or a change in a side signal; the % refers to the signal ratio;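 also: potency is read from the fitted curve at half-maximal effect; plate controls were basal doxycycline-induced cells for no effect and cells given 10 µM MG132 for full effect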
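TMD8 human ABC-DLBCL cells with doxycycline-inducible IκBα–green luciferase fusion and unfused red luciferase, in 0.5% FBS medium; compounds up to 46 uM, 4 h at 37C. Green/red luminescence ratio, filter-overlap corrected, fitted to concentration-response curves.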
MCF10A rerep = inducers of DNA re-replication in MCF 10A breast cells; 350,000 compounds, 2.9% hits; Potency, µM (highest dose often 46.1 µM), for the others: at the top dose activity, positive = re-replication, actives largely listed as activators; MCF 10A DNA re-replication, Hoechst nuclear intensity, 48 h; also: potency is read from the fitted curve at half-maximal effect; % of control where 0% means no effect; nearly all actives have a fitted effect of over 50% in size
TDP1 cell noCPT = qHTS for Inhibitors of human tyrosyl-DNA phosphodiesterase 1 (TDP1): qHTS in cells in absence of CPT; AID 686978, 2013; Potency, µM (highest dose often 46.2 µM), for inactives: top-dose activity change, negative = growth inhibition, actives largely listed as inhibitors; 420,000 compounds, 15% hits; DT40 Tdp1-/- hTDP1 cells, no CPT, ATP luminescence, 48 h; also: potency is read from the fitted curve at half-maximal effect; % is scaled to controls: 0 for no effect and ±100 for the full control effect; nearly all actives have a fitted effect of over 55% in size
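Stably hTDP1-transfected Tdp1-null chicken DT40 cells were treated with library compounds minus camptothecin and grown for at least 48 hr at 37 °C, after which cellular ATP was quantified by luminescence.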
DT40 TDP1 CPT = growth inhibition of DT40 Tdp1-/-;hTDP1 cells with camptothecin (screen for TDP1 inhibitors); chicken DT40 Tdp1-/-;hTDP1 cells + 20 nM CPT, ATP luminescence, 48 h; Potency, µM (titrated, usually from 46.2 µM), for inactives: top-dose activity change, negative = growth inhibition, usual class: inhibitors; 420,000 compounds, 12% hits; also: potency is read from the fitted curve at half-maximal effect; % is scaled to controls: 0 for no effect and ±100 for the full control effect; nearly all actives have a fitted effect of over 55% in size
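Cell growth measured by CellTiter-Glo luminescence after a minimum 48 h, 37 C compound exposure with 20 nM CPT in Tdp1-knockout DT40 cells stably expressing hTDP1, seeded 400/well; qHTS titration format.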
An asterisk follows results filed as active; ? = inconclusive; nt = no result given; [ ] = another dose, or the depositor's remark. Unless noted, calls follow the shape of the dose curve; as a rule, active = well fitted curve in the direction sought with a large enough effect; inconclusive = small, poorly fitted or top-dose-only effect, or another doubt; inactive = no such curve, though single readings can be large; an effect the other way counts as inactive or inconclusive.

SMILES	IL-1B inflam inh	SW480 rereplic	BCR signal inh	MCF10A rerep	TDP1 cell noCPT	DT40 TDP1 CPT
CCOC(=O)c1c(NC(=O)COc2cccc3c2CCN(C)C3=O)sc2c1CCC2	-23.4	-4.3%	?	?	9.2µM*	13µM*
O=c1c2c(nc3c(-c4cccc5ccccc45)c[nH]n13)CCC2	9.5	-6.0%	?	11.2µM*	?	25.1µM*
CSc1nc(Cl)c(C#N)c(-c2ccc(C)cc2)n1	8.1	-6.9%	8.6%	3.3%	?	9.2µM*
Nc1nnc(CC(=O)N/N=C/c2ccc(-c3ccc(F)cc3)o2)s1	-51.0*	-4.8%	11.6%	-0.6%	-16.2%	6.3%
Cc1cccc(C)c1NC(=O)C(Cl)=C(Cl)Cl	-58.8*	?	2.2%	23.7%	-13.7%	-19.2%
O=C(COC(=O)c1ccccc1C(=O)c1ccccc1)Nc1ccc(SC(F)F)cc1	-76.8*	-1.0%	?	9.5%	?	?
CC(C)(C)C(=O)Nc1sc2c(c1-c1nc3ccccc3[nH]1)CCCC2	-0.8	1.7%	22.4%	13µM*	?	?
CC[n+]1c(C=C2C=C(C)OC(C)=C2)sc2ccccc21	-94.8*	18.4µM*	-1.0%	?	0.0326µM*	0.0052µM*
S=C(Nc1cccc2ccccc12)NC1CCCCC1	2.5	-0.1%	?	?	16.4µM*	?
CCC1=Nc2cc(C(=O)NCCN3CCCC3)ccc2Sc2ccccc21	-0.7	0.1%	1.5%	?	?	?
Cn1cnnc1SCC(=O)NNC(=O)c1ccc(Cl)cc1	5.5	-4.9%	2.3%	4.8%	-0.1%	-8.4%
O=C(NCc1ccco1)c1cccc2c1C(=O)c1ccc(N3CCC(N4CCCCC4)CC3)cc1S2(=O)=O	-22.4	nt	nt	nt	-5.7%	19.5%
CCOC(=O)c1cc(S(=O)(=O)Nc2ccc(OC(F)(F)F)cc2)[nH]n1	nt	nt	nt	nt	-14.7%	-29.5%
CCOC(=O)N1CCc2c(sc3c2C(=O)NC(c2ccc(N(C)C)cc2)N3)C1 (configuration not stated)	nt	nt	nt	nt	3.66µM*	2.31µM*
O=C(c1sc(N2CCOCC2)nc1-c1ccccc1)N1CCCCC1	-5.8	1.7%	-10.6%	-3.1%	?	-22.6%
O=C(CSc1nc2c(c(=O)[nH]1)CN(Cc1ccc(F)cc1)CC2)Nc1ccc(F)cc1	12.6	?	?	24.4%	16.4µM*	20.6µM*
CC(C)(C)C(c1nc2ccccc2[nH]1)n1c(-c2ccsc2)nc2ccccc21 (configuration not stated)	-52.6*	nt	nt	nt	?	?
Cc1[nH]c2ccccc2c1C(=O)C(=O)NC1CC(=O)N(c2cccc(F)c2)C1 (configuration not stated)	nt	nt	-0.1%	nt	?	-1.1%
O=C(NCCc1ccc(F)cc1)C(=O)NCC(c1cccs1)S(=O)(=O)c1ccccc1 (configuration not stated)	nt	nt	-2.3%	nt	?	?
O=C(CCc1nc2ccccc2c(=O)[nH]1)Nc1ccccc1N1CCCCC1	15.5	nt	nt	nt	?	?
Clc1nc2ccccc2cc1-c1nnn(-c2ccccc2Br)n1	-14.7	0.7%	nt	?	?	?
C[C@@H]1CN(Cc2ccc3c(c2)CN(Cc2cn[nH]c2-c2ccccc2)CCO3)C[C@H](C)O1	nt	nt	nt	nt	-21.5%	4.0%[9.04 µM]
CC(=O)Nc1nc(C)c(-c2csc(Nc3cccc(C(C)=O)c3)n2)s1	-78.5*	4.0%	?	-2.5%	5.17µM*	3.26µM*
Cc1ccc(-n2ncc(C(=O)NCc3ccccc3)c2C2CCN(C(=O)OC(C)(C)C)CC2)cc1	nt	nt	nt	nt	?	20.6µM*
CCOC(=O)CC(=O)CSc1ccc2nnc(-c3cccc(F)c3)n2n1	?	14.0%	1.2%	29.8%	-25.9%	-10.5%
SMILES	IL-1B inflam inh	SW480 rereplic	BCR signal inh	MCF10A rerep	TDP1 cell noCPT	DT40 TDP1 CPT
CCn1c(C)c(C(=O)O)c2cc(OC)c3ccccc3c21	19.2	?	?	0.8%	16.4%	-20.4%
Cc1cc(NC(=O)COc2ccc3ccccc3c2)no1	17.4	-24.6%	?	-9.6%	0.6%	-5.0%
CC(=O)OC[C@@]1(O)C[C@@]23CC[C@@H]4c5ccoc5CC[C@@]4(C)[C@@H]2CCC1C3	nt	nt	nt	nt	-20.5%[9.04 µM]	-14.2%[9.04 µM]
Cc1ccc(/C=C/C(=O)c2ccc([N+](=O)[O-])o2)cc1	-113.3*	1.46µM*	-15.4%	3.26µM*	2.06µM*	1.64µM*
Cc1nnc(N/N=C/c2c(O)n(-c3cccc(C(F)(F)F)c3)c(=O)c3ccccc23)[nH]c1=O	nt	nt	17.9%	nt	nt	nt
CC(=O)OC(/C(O)=C(\C#N)c1nc2ccccc2[nH]1)c1ccccc1 (configuration not stated)	6.5	-2.0%	?	-3.8%	18.4µM*	?
Cn1c(CCNC(=O)c2ccco2)nc2cc(NC(=O)c3ccco3)ccc21	13.5	0.9%	?	7.5%	-25.0%	?
COc1ccc(/C=C/C(=O)NC(=S)NCCc2ccc(OC)c(OC)c2)cc1	31.3	10.3µM*	-12.2%	?	?	?
N#Cc1ccc(CN2CC3(CCN(C(=O)c4csnn4)CC3)C2)cc1	nt	nt	nt	nt	-3.1%	8.6%
O=C(Nc1ccncc1)c1ccc2c(c1)OCCO2	2.3	-9.2%	-2.6%	-1.1%	?	?
Cc1ccc(NC(=O)c2c(F)cccc2Cl)cc1NS(C)(=O)=O	-3.3	-0.3%	-3.0%	-3.9%	-7.4%	4.9%
COc1ccccc1N1CCN(S(=O)(=O)CCNC(=O)c2cc(OC)c(OC)c(OC)c2)CC1	68.0	?	-18.0%	?	?	?
COc1ccc(CCNc2nc(=S)[nH]c3cc(OC)c(OC)cc23)cc1OC	15.5	-1.7%	-0.1%	1.9%	?	-28.8%
CC(C)N(C(=O)[C@H]1CC(CC(=O)NCC23CC4CC(CC(C4)C2)C3)C(=O)N2CCc3c([nH]c4ccccc34)[C@]12C)C(C)C (some centres not stated)	-54.7*	?	5.7%	-4.5%	23.1µM*	13µM*
CC(Cl)C(=O)NNC(=O)CNS(=O)(=O)c1ccccc1 (configuration not stated)	0.3	-41.5%	-6.5%	1.6%	-11.4%	?

Screening results from PubChem.
